{"source": "PubChem BioAssay AID1745847", "about": "(National Center for Advancing Translational Sciences (NCATS), 2022)", "note": "Screen size: about 2,100 compounds; about 670 (32%) were called active. Roughly 50% stayed inconclusive and do not appear here. The list shows a part of the results. A number with no mark means an inactive call. The call rests on the fitted dose curve; in most records, active means well fitted inhibition curve with a large enough effect; inconclusive means small, poorly fitted or top-dose-only effect; inactive means no such curve, though single readings can be large or run the other way. On the % scale 0 is the no-effect control and ±100 the full control effect; potency means the concentration at half of the fitted maximal effect."}
{"assay": "CMV-Luciferase Counterscreen for Inhibitors of ATXN expression; further: nearly all actives have a fitted effect of over 55% in size", "conditions": "HEK-293 CMV-luciferase reporter, luminescence, 24 h; series mostly up to 57.5 µM"}
{"smiles": "O=C(NCCc1cn2ccccc2n1)c1cc(COc2ccc3ncccc3c2)on1", "Potency": "14.1 µM (active)"}
{"smiles": "O=C(CSc1nnnn1-c1ccccc1)Nc1nsc(-c2ccccc2)n1", "Potency": "inactive"}
{"smiles": "Cc1ccc(C(C[N+](=O)[O-])Sc2ccc(N)cc2)cc1", "note": "(stereo not given)", "activity change, negative = inhibition": "52% [at 11.4 µM]"}
{"smiles": "CC(=O)Oc1ccc(N(C(C)=O)S(=O)(=O)c2ccc(C)cc2C)c2ccccc12", "Potency": "17.8 µM (active)"}
{"smiles": "O=C(O)CCn1cc(/C=C/C(=O)c2ccc(Cl)cc2)c(-c2ccc(Br)cc2)n1", "Potency": "10 µM (active)"}
{"smiles": "Cc1cc(C(=O)CN2C(=O)c3ccccc3S2(=O)=O)c(C)n1CC1CCCO1", "note": "(stereo not given)", "Potency": "0.501 µM (active)"}
{"smiles": "COc1cc(/C=C/C(=O)c2ccc(C)c([N+](=O)[O-])c2)cc(OC)c1O", "Potency": "inactive"}
{"smiles": "CC(C)c1ccc2c(c1)C(N1CCNCC1)Cc1ccc(F)cc1S2", "note": "(stereo not given)", "Potency": "35.5 µM (active)"}
{"smiles": "O=C(Cn1c(=O)n(CC(=O)NCc2ccccc2)c2ccccc21)NCc1ccccc1", "Potency": "inactive"}
{"smiles": "CC(C)CC(=O)NC(=S)NNC(=O)c1ccc(NC(=O)C2CCCCC2)cc1", "activity change, negative = inhibition": "8.7% [at 11.4 µM]"}
{"smiles": "O=C(CN1C(=O)c2ccccc2S1(=O)=O)Nc1ncc(Cl)cc1Cl", "Potency": "3.16 µM (active)"}
{"smiles": "O=C(CCCN1C(=O)/C(=C/c2ccccc2Cl)SC1=S)NNC(=O)c1ccc(Cl)cc1", "Potency": "3.98 µM (active)"}
{"smiles": "Cc1ccccc1C(=O)N1CCN(c2ccc(NC(=O)c3ccc4c(c3)OCCO4)cc2)CC1", "Potency": "2.24 µM (active)"}
{"smiles": "CN(C)C(=O)CSc1nc(-c2ccccc2)nc2c1CCCC2", "Potency": "inactive"}
{"smiles": "C[C@H]1O[C@@H](O[C@H]2[C@@H](O)C[C@H](O[C@H]3[C@@H](O)C[C@H](O[C@H]4CC[C@@]5(C)[C@H](CC[C@@H]6[C@@H]5C[C@@H](O)[C@]5(C)[C@@H](C7=CC(=O)OC7)CC[C@]65O)C4)O[C@@H]3C)O[C@@H]2C)C[C@H](O)[C@@H]1O", "Potency": "inactive"}
{"smiles": "Cc1cccc(OCC(=O)NCC(=O)N/N=C/c2cc(Br)cc(Br)c2O)c1", "Potency": "5.01 µM (active)"}
{"smiles": "CC1CCN(Cc2c(C(=O)N/N=C/c3cc(Br)ccc3O)nnn2-c2nonc2N)CC1", "Potency": "0.447 µM (active)"}
{"smiles": "COC(/C(=N/O)c1ccc(Cl)cc1)c1ccccc1", "note": "(stereo not given)", "Potency": "inactive"}
{"smiles": "OC(c1ccccc1)(c1nc(-c2cc3ccccc3o2)cs1)C(F)(F)F", "note": "(stereo not given)", "Potency": "inactive"}
{"smiles": "Nc1ccc2c(c1)OC1(CCCC1)O2", "activity change, negative = inhibition": "-27.3% [at 11.4 µM]"}
{"smiles": "Cc1ccnc(NC(=O)CCCc2c[nH]c3ccccc23)c1", "activity change, negative = inhibition": "484% [at 11.4 µM]"}
{"smiles": "CCn1c2ccccc2c2cc(NC(=O)COC(=O)c3ccccc3F)ccc21", "activity change, negative = inhibition": "9.52% [at 11.4 µM]"}
{"smiles": "O=C(N/N=C\\c1c(O)ccc2ccccc12)c1cncc(Br)c1", "Potency": "0.282 µM (active)"}
{"smiles": "CN[C@H]1C[C@H]2c3[nH]c4ccc(-c5ccc(OC)cc5)cc4c3CCN2C(=O)[C@H]1[C@H](C)O", "Potency": "3.55 µM (active)"}
{"smiles": "N#Cc1c(Oc2ccc3ccccc3c2)sc(C(=O)c2ccccc2)c1N", "Potency": "14.1 µM (active)"}
{"smiles": "Cc1nc(C(F)(F)F)c(C(=O)N/N=C(\\N)c2ccccn2)s1", "Potency": "10 µM (active)"}
{"smiles": "CCOC(=O)Cn1cc(C(=O)c2ccco2)c2ccccc21", "activity change, negative = inhibition": "-4.82% [at 11.4 µM]"}
{"smiles": "Cc1ccsc1/C=C/C1=Cc2c(sc(NC(=O)CSc3n[nH]c(N)n3)c2C#N)C(C)(C)C1", "Potency": "inactive"}
{"smiles": "CCOC(=O)c1c(-c2ccccc2)oc2ccc(OCC(=O)NN)cc12", "Potency": "28.2 µM (active)"}
{"smiles": "O=C(CSc1n[nH]c(-c2ccccn2)n1)Nc1ccc(Cl)cc1", "Potency": "0.794 µM (active)"}
{"smiles": "O=C(N/N=C/c1c(O)ccc2ccccc12)c1cccc(C(F)(F)F)c1", "Potency": "2.82 µM (active)"}
{"smiles": "S=C(Nc1ccccc1)Nc1ccc(OCc2ccc(Cl)cc2Cl)cc1", "Potency": "3.55 µM (active)"}
{"smiles": "COc1ccc(Nc2oc(COc3ccccc3OC)nc2C#N)cc1", "Potency": "3.55 µM (active)"}
{"smiles": "Cc1cc(N/N=C/c2ccccc2[N+](=O)[O-])nc(-n2nc(C)cc2C)n1", "Potency": "7.08 µM (active)"}
{"smiles": "CC[C@@]1(O)C(=O)OCc2c1cc1n(c2=O)Cc2cc3c(CN(C)C)c(O)ccc3nc2-1", "Potency": "11.2 µM (active)"}
{"smiles": "O=[N+]([O-])c1ccc(O)c2ncccc12", "Potency": "7.08 µM (active)"}
{"smiles": "O=c1[nH]c(=O)n(C2C[C@H](O)[C@@H](CO)O2)cc1C(F)(F)F", "note": "(stereo not given in full)", "Potency": "2.82 µM (active)"}
{"smiles": "N#CCc1nc2ccccc2c(=O)[nH]1", "Potency": "inactive"}
{"smiles": "O=c1c2ccccc2sc2c(CO)ccc(NCCN3CCCCC3)c12", "Potency": "22.4 µM (active)"}
{"smiles": "Cc1ccc(C)c(N2CCN(C(=O)C34CC5CC(C3)CC(n3nnc(C)n3)(C5)C4)CC2)c1", "Potency": "11.2 µM (active)"}
{"smiles": "Cc1ccc(-c2nc3cc(Br)cnc3nc2-c2ccc(C)cc2)cc1", "activity change, negative = inhibition": "-25.9% [at 11.4 µM]"}
{"smiles": "OC[C@@H]1CN(Cc2ccc(-c3ccccc3)cc2)C[C@H](n2cnc3c(Nc4ccccc4)ncnc32)O1", "Potency": "12.6 µM (active)"}
{"smiles": "COc1cccc(C(NC(C)=O)c2ccc3cccnc3c2O)c1", "note": "(stereo not given)", "Potency": "2.82 µM (active)"}
{"smiles": "C/C(=N\\NC(=O)CN(c1ccccc1)S(C)(=O)=O)c1ccccc1O", "Potency": "12.6 µM (active)"}
{"smiles": "CC(C)C(=O)NC(c1cccc([N+](=O)[O-])c1)c1ccc2cccnc2c1O", "note": "(stereo not given)", "Potency": "2.82 µM (active)"}
{"smiles": "OC1(c2ccc(Br)cc2)CCNCC1", "activity change, negative = inhibition": "0.489% [at 11.4 µM]"}
{"smiles": "CN1CCN(CCNC(=O)c2ccc3nc(-c4ccc(F)cc4)c(-c4ccc(F)cc4)nc3c2)CC1", "Potency": "inactive"}
{"smiles": "CCC(=O)NC(c1ccc(OC)c(OC)c1)c1cc(Cl)c2cccnc2c1O", "note": "(stereo not given)", "Potency": "1.41 µM (active)"}
{"smiles": "O=C(N/N=C/c1ccc([N+](=O)[O-])s1)c1ccccc1", "Potency": "7.94 µM (active)"}
{"smiles": "CC(C)(C)c1cc(C(=O)N/N=C/c2ccc([N+](=O)[O-])s2)n[nH]1", "Potency": "11.2 µM (active)"}
